# Inconclusive results are not listed. Where a call stands in place of a potency, no number is given. The source made the active and inactive calls. The call rests on the fitted dose curve; in most records, active means well fitted inhibition curve with a large enough effect; inconclusive means small, poorly fitted or top-dose-only effect; inactive means flat fitted curve, though single readings scatter.
# Tested on: DFO2036
# Test: qHTS profiling for inhibitors of Plasmodium falciparum proliferation (AID 504749); further: nearly all actives have a fitted effect of over 60% in size
# Settings: P. falciparum in erythrocytes, SYBR Green DNA, 72 h; series mostly up to 28.7 µM
# Outline: (§1)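 P. falciparum-infected erythrocytes (0.3% parasitemia, 2.5% hematocrit final) were exposed to compounds for 72 h at 37 C in 5% CO2, then lysed with SYBR Green buffer overnight at room temperature; parasite DNA fluorescence was normalized to artemisinin and DMSO controls.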
row,Structure (SMILES),Potency
1,CCCOC(=O)c1ccccc1O,inactive
2,COc1cc2c(cc1OC)[C@@H](Cc1cc(OC)c(OC)c(OC)c1)[N+](C)(CCCOC(=O)CC/C=C/CCC(=O)OCCC[N+]1(C)CCc3cc(OC)c(OC)cc3[C@H]1Cc1cc(OC)c(OC)c(OC)c1)CC2 (stereo partly drawn),inactive
3,OC[C@H]1O[C@@](CO)(O[C@H]2O[C@H](CO)[C@@H](O)[C@H](O)[C@H]2O)[C@@H](O)[C@@H]1O,inactive
4,CCC(Cc1c(I)cc(I)c(O)c1I)C(=O)O (stereo not drawn),inactive
5,Nc1ncnc2c1ncn2CCOCP(=O)(O)O,inactive
6,O=C(O)CCC/C=C\C[C@@H]1[C@@H](/C=C/[C@@H](O)COc2cccc(Cl)c2)[C@H](O)C[C@@H]1O,inactive
7,N=C(N)n1cccn1,inactive
8,CCSc1ccc2c(c1)N(CCCN1CCN(C)CC1)c1ccccc1S2,inactive
9,CC(C)c1nc(N(C)S(C)(=O)=O)nc(-c2ccc(F)cc2)c1/C=C/C(O)CC(O)CC(=O)O (stereo not drawn),inactive
10,CCOC(C)OCC,inactive
11,NCCN,inactive
12,CC(CC=O)CCCC(C)(C)O (stereo not drawn),inactive
13,CC(C)(COP(=O)(O)OP(=O)(O)OC[C@H]1O[C@@H](n2cnc3c(N)ncnc32)[C@H](O)[C@@H]1OP(=O)(O)O)C(O)C(=O)NCCC(=O)NCCS (stereo partly drawn),inactive
14,O=C1c2ccccc2CN2C(=O)c3ccccc3CN12,inactive
15,O=C1c2ccccc2C(=O)C1c1ccc(F)cc1,inactive
16,CNC(=O)C[C@@H](N)C(=O)N[C@@H](C(=O)N[C@@H]1C(=O)N2[C@@H]1SC(C)(C)[C@@H]2C(=O)O)c1ccc(O)cc1,inactive
17,CCCCCc1ccc(C)cc1O,inactive
18,C=CC(C)(O)CC/C=C(\C)CCC=C(C)C (stereo not drawn),inactive
19,Cc1ccc(S(=O)(=O)NCl)cc1,inactive
20,CN1c2c(nc(N)[nH]c2=O)NCC1CNc1ccc(C(=O)NC(CCC(=O)O)C(=O)O)cc1 (stereo not drawn),inactive

row,Structure (SMILES),Potency
1,NC(=O)[C@@H]1CCCN1C(=O)[C@H](Cc1cnc[nH]1)NC(=O)[C@@H]1CCC(=O)N1,inactive
2,CN(C)CCOc1ccc(/C(=C(/CCCl)c2ccccc2)c2ccccc2)cc1,inactive
3,CC1(O)CCC(C(C)(C)O)CC1 (stereo not drawn),inactive
4,COc1ccccc1N1CCN(CCCC(=O)c2ccc(F)cc2)CC1,inactive
5,CC(C)[C@@H](N)C(=O)O,inactive
6,CN(C)c1ccc(C(=C2C=CC(=[N+](C)C)C=C2)c2c(O)c(S(=O)(=O)[O-])cc3cc(S(=O)(=O)O)ccc23)cc1,inactive
7,COc1cc(S(C)=O)ccc1-c1nc2ncccc2[nH]1 (stereo not drawn),inactive
8,Oc1cc(O)cc(O)c1,inactive
9,N[C@H](CC(=O)O)C(=O)O,inactive
10,C/C=C/C=C/C(=O)O,inactive
11,C=C(C)C1CC=C(C)CC1 (stereo not drawn),inactive
12,Nc1ncnc2c1ncn2[C@H]1CC[C@@H](CO)O1,inactive
13,NCC[C@H](O)C(=O)N[C@@H]1C[C@H](N)[C@@H](O[C@H]2O[C@H](CN)CC[C@H]2N)[C@H](O)[C@H]1O[C@H]1O[C@H](CO)[C@@H](O)[C@H](N)[C@H]1O,inactive
14,[O]=[Bi][O]C(=O)[O][Bi]=[O],inactive
15,Cc1c(Cl)cccc1Nc1ncccc1C(=O)O,inactive
16,CC1(C)S[C@@H]2[C@H](NC(=O)C3(N)CCCCC3)C(=O)N2[C@H]1C(=O)O,inactive
17,CCCCCCCCCCCC(=O)OCC(O)CO (stereo not drawn),inactive
18,COc1ccc(C(=O)c2ccc(C)cc2)c(O)c1,inactive
19,O=C1NCCN1c1ncc([N+](=O)[O-])s1,inactive

# Tested on: DIV14
# Test: as above
# Settings: P. falciparum in erythrocytes, SYBR Green DNA, 72 h; series mostly up to 28.7 µM
# Outline: as §1
row,Structure (SMILES),Potency
1,CCCOC(=O)c1ccccc1O,inactive
2,COc1cc2c(cc1OC)[C@@H](Cc1cc(OC)c(OC)c(OC)c1)[N+](C)(CCCOC(=O)CC/C=C/CCC(=O)OCCC[N+]1(C)CCc3cc(OC)c(OC)cc3[C@H]1Cc1cc(OC)c(OC)c(OC)c1)CC2 (stereo partly drawn),inactive
3,OC[C@H]1O[C@@](CO)(O[C@H]2O[C@H](CO)[C@@H](O)[C@H](O)[C@H]2O)[C@@H](O)[C@@H]1O,inactive
4,CCC(Cc1c(I)cc(I)c(O)c1I)C(=O)O (stereo not drawn),inactive
5,Nc1ncnc2c1ncn2CCOCP(=O)(O)O,inactive
6,O=C(O)CCC/C=C\C[C@@H]1[C@@H](/C=C/[C@@H](O)COc2cccc(Cl)c2)[C@H](O)C[C@@H]1O,inactive
7,N=C(N)n1cccn1,inactive
8,CC(C)c1nc(N(C)S(C)(=O)=O)nc(-c2ccc(F)cc2)c1/C=C/C(O)CC(O)CC(=O)O (stereo not drawn),inactive
9,CCOC(C)OCC,inactive
10,NCCN,inactive
11,CC(CC=O)CCCC(C)(C)O (stereo not drawn),inactive
12,CC(C)(COP(=O)(O)OP(=O)(O)OC[C@H]1O[C@@H](n2cnc3c(N)ncnc32)[C@H](O)[C@@H]1OP(=O)(O)O)C(O)C(=O)NCCC(=O)NCCS (stereo partly drawn),inactive
13,O=C1c2ccccc2CN2C(=O)c3ccccc3CN12,inactive
14,O=C1c2ccccc2C(=O)C1c1ccc(F)cc1,inactive
15,CNC(=O)C[C@@H](N)C(=O)N[C@@H](C(=O)N[C@@H]1C(=O)N2[C@@H]1SC(C)(C)[C@@H]2C(=O)O)c1ccc(O)cc1,inactive
16,C=CC(C)(O)CC/C=C(\C)CCC=C(C)C (stereo not drawn),inactive
17,Cc1ccc(S(=O)(=O)NCl)cc1,inactive

row,Structure (SMILES),Potency
1,CN1c2c(nc(N)[nH]c2=O)NCC1CNc1ccc(C(=O)NC(CCC(=O)O)C(=O)O)cc1 (stereo not drawn),inactive
2,NC(=O)[C@@H]1CCCN1C(=O)[C@H](Cc1cnc[nH]1)NC(=O)[C@@H]1CCC(=O)N1,inactive
3,CC1(O)CCC(C(C)(C)O)CC1 (stereo not drawn),inactive
4,CC(C)[C@@H](N)C(=O)O,inactive
5,COc1cc(S(C)=O)ccc1-c1nc2ncccc2[nH]1 (stereo not drawn),inactive
6,Oc1cc(O)cc(O)c1,inactive
7,N[C@H](CC(=O)O)C(=O)O,inactive
8,C/C=C/C=C/C(=O)O,inactive
9,C=C(C)C1CC=C(C)CC1 (stereo not drawn),inactive
10,Nc1ncnc2c1ncn2[C@H]1CC[C@@H](CO)O1,inactive
11,NCC[C@H](O)C(=O)N[C@@H]1C[C@H](N)[C@@H](O[C@H]2O[C@H](CN)CC[C@H]2N)[C@H](O)[C@H]1O[C@H]1O[C@H](CO)[C@@H](O)[C@H](N)[C@H]1O,inactive
12,[O]=[Bi][O]C(=O)[O][Bi]=[O],inactive
13,Cc1c(Cl)cccc1Nc1ncccc1C(=O)O,inactive
14,CC1(C)S[C@@H]2[C@H](NC(=O)C3(N)CCCCC3)C(=O)N2[C@H]1C(=O)O,inactive
15,CCCCCCCCCCCC(=O)OCC(O)CO (stereo not drawn),inactive
16,COc1ccc(C(=O)c2ccc(C)cc2)c(O)c1,inactive
17,O=C1NCCN1c1ncc([N+](=O)[O-])s1,inactive

# Source: PubChem BioAssay (NCATS)
